Screening results (PubChem)
Wnt act – activators of Wnt/beta-catenin signaling; Wnt/beta-catenin reporter cell assay, activator, plate reader; activation, % at 9.35 µM; 1.2% of 300,000 active; in the data active = activation above about 30%, passing the limit was not always enough; inconclusive = no clear call, values can overlap the other calls;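 note: 0% = neutral control wells and 100% = positive control wells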
AHR act – human AHR activation; P35869; AHR-responsive luciferase reporter cells, luminescence; activation, % at 5 µM; 2.5% of 320,000 active; AID 2796; in the data active = activation above about 47%;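 note: 0% = vehicle wells and 100% = reference agonist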
MITF TRPM1 HTS – increases MITF-driven TRPM1 promoter luciferase signal. SK-MEL-5 TRPM1-promoter luciferase, 24 h; % of positive control, neutral wells = 0. activation, % at 12.5 µM. 0.75% of 300,000 active. AID 588334;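 active = mean activation of at least 80% with every replicate also reaching 80%; inconclusive = mean reaches 80% but some replicate falls short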;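 note: 0% = neutral control wells and 100% = parthenolide positive control wells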
FXN GAA850 act – increases GAA850 frataxin promoter reporter activity. HEK293 lucGAA850 FXN promoter luciferase reporter, 24 h; percent of 10 µM SAHA response. activation, % at 6 µM. 0.56% of 360,000 active. AID 540364;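 active = activation above the average of all compounds screened plus 3 SD, cutoff fixed separately per campaign, cut at about 7.5% in these data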;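 note: 0% = DMSO wells and 100% = 10 µM SAHA wells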
esBAF inh – inhibitors of esBAF chromatin remodeling in mouse ES cells. reporter increase, % at 12.5 µM. 2% of 350,000 active. Bmi1-luciferase knock-in reporter, 24 h; 100% = twice the neutral-well signal; in the data active = activation above about 40%; inconclusive = no clear call, values can overlap the other calls;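 note: 0% = median of the plate's neutral control wells and 100% = double that signal; a rise in the Bmi1 reporter signal indicates esBAF inhibition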
* hit, by the source's call; u = inconclusive; x = not tested or not shown; ! = repeats disagree. Rows were chosen to be rich in hits. Some 4.2% of all compounds tested hit in one or more screens of this group.

SMILES	Wnt act	AHR act	MITF TRPM1 HTS	FXN GAA850 act	esBAF inh
Cc1cccc(NC(=S)Nc2cccc3ccccc23)c1	3	63*	-20	2	35
COc1ccc(-c2nc3c4ccccc4ccn3c2CN2CCOCC2)cc1OC	28	58*	44	4	57*
COc1ccccc1C(=O)O/N=C(\N)c1ccccn1	54*	32	x	1	-36
COc1ccccc1C#Cc1ccc([C@@H]2[C@H]3CN(CCC(F)(F)F)CCCCN3[C@H]2CO)cc1	x	x	x	x	-5
O=C(Nc1cccc(-c2cn3cccnc3n2)c1)c1ccc(Br)o1	x	72*	17	1	10
CCOc1c2ccc(C(=O)NCC34CC5CC(CC(C5)C3)C4)cc2nn1CC	0	51*	-6	1	-1
CC(C)C(=O)Nc1ccc(-c2nc3ncccc3o2)cc1	37*	-8	x	4	-18
NC1=NC(=Nc2ccccc2)c2ccccc21	-3	-5	-26	2	-8
CNC[C@H]1OCCCC[C@H](C)Oc2ccc(NS(C)(=O)=O)cc2C(=O)N([C@H](C)CO)C[C@@H]1C	x	x	x	x	1
Cc1[nH]c2ccccc2c1-c1csc(NC(=O)CN2CCOCC2)n1	4	70*	-16	1	-1
CCOC(=O)c1sc(NC(=O)c2ccc(C)o2)nc1C	x	9	11	3	62*
CCOC(=O)c1[nH]c(=O)[nH]c1CSc1nc(C)cc(C)n1	-1	48*	-8	-1	-4
O=C(NCC[C@@H]1CC[C@@H](NS(=O)(=O)c2ccc(Oc3ccccc3)cc2)[C@@H](CO)O1)C1CC1	x	x	x	x	7
CN(C)S(=O)(=O)N1CCC(Oc2cccc(C(=O)NC3CCCCCC3)c2)CC1	-4	-8	-39	0	0
CO[C@@H]1CN(C)C(=O)c2cc(NS(=O)(=O)Cc3ccccc3)ccc2OC[C@@H](C)NC[C@H]1C	x	x	x	x	1
COc1ccc(-c2cc(-c3cccnc3)c(C#N)c(N)n2)cc1	-3	14	x	2	x
O=C(Oc1cccc(-n2cnnn2)c1)c1ccco1	x	4	-9	4	x
C[C@@H]1CN([C@@H](C)CO)C(=O)c2cccc(NC(=O)C3CCOCC3)c2O[C@H]1CN(C)S(=O)(=O)c1cccs1	x	x	x	x	3
O=C(NCCc1ccncc1)[C@@H]1[C@@H](CO)[C@@H]2Cn3c(ccc(-c4ccc(F)cc4)c3=O)[C@H]1N2	x	x	x	x	-2
CNC[C@@H]1OCCCC[C@@H](C)Oc2ccc(NC(=O)c3ccncc3)cc2C(=O)N([C@H](C)CO)C[C@@H]1C	x	x	x	x	-12
O=C(Nc1ccccc1)Nc1ccc2nnsc2c1	24	11	u	1	73*
O=C(NNc1cccc(Cl)n1)c1ccc(Cl)cc1Cl	x	-10	x	3	52*
O=c1cc(-c2ccccc2)oc2cc(O)ccc12	4	x	88*	0	u
O=C(/C=C/c1ccco1)Nc1cccnc1Cl	36*	0	x	7	11
CN(C)/C=C(\C#N)C(=O)Nc1ccc(F)cc1	x	-3	56	3	39
SMILES	Wnt act	AHR act	MITF TRPM1 HTS	FXN GAA850 act	esBAF inh
COc1ccc(NC(=O)COc2ccc(-c3ccccc3)cc2)cc1	9	-1	3	1	-2
CN(C)c1ccc(C(CNS(=O)(=O)c2ccc3ccccc3c2)c2c[nH]c3ccccc23)cc1 (configuration not stated)	-1	38	0	3	x
Cc1ccc(/C=N/Nc2ccc(Cl)nn2)cc1	37*	17	95*	5	x
COc1ccc2[nH]cc(/C=C/C(=O)c3ccccc3)c2c1	39*	6	u	3	x
CCC(C(=O)Nc1ccc2c(c1)OCCO2)n1nnc2ccccc2c1=O (configuration not stated)	15	5	88*	3	59*
C[C@@H]1CN([C@H](C)CO)C(=O)c2cccc(N(C)C)c2O[C@@H]1CN(C)Cc1ccc2c(c1)OCO2	x	x	x	x	-6
CCNC(=O)CSc1nc(-c2ccc(F)cc2)cs1	17	1	35	1	x
c1ccc(-c2nc3c4ccccc4ccn3c2CN2CCOCC2)cc1	49*	46	9	6	34
O=c1c2ccccc2nc(COc2ccccc2)n1/N=C/c1c[nH]c2ccccc12	1	63*	10	0	x
COc1ccc(NC(=O)NC[C@@H]2CC[C@@H](Cc3ccc(-c4ccccc4)cc3)O2)cc1	14	x	25	1	21
CCCN(C)C[C@@H]1OCCCC[C@H](C)Oc2ccc(NC(=O)C3CCCCC3)cc2C(=O)N([C@@H](C)CO)C[C@@H]1C	x	x	x	x	-4
